From PubChem
MLLE-PAM2 inh = inhibitors of microRNA-mediated deadenylation, human PABP1 MLLE binding. P11940. GST-MLLE / FITC-PAM2 fluorescence polarization. inhibition, % at 20 µM. actives 0.36% (n = 360,000). AID 588489; in the data active means inhibition above about 35%, passing the limit was not always enough;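 further: plate controls were DMSO wells with GST-MLLE for no effect and wells lacking GST-MLLE protein for full effect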
Target sequence (P11940 whole entry, looked up): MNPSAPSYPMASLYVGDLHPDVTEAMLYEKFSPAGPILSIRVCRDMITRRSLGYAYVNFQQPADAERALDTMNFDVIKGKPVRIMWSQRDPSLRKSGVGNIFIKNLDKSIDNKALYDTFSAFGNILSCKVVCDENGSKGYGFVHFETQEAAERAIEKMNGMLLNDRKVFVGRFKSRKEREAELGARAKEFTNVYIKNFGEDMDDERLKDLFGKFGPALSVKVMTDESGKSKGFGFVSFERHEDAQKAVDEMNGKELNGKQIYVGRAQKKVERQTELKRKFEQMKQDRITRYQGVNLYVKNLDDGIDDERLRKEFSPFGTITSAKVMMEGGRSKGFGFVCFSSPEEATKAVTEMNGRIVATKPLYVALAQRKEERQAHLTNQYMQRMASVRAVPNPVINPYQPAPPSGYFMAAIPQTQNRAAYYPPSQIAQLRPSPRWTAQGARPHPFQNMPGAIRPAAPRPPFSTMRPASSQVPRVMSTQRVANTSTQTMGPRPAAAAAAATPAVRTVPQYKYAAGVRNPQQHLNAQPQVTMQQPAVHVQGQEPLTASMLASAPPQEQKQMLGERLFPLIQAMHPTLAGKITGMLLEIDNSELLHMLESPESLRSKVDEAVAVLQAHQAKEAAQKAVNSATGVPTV
eIF4H inh = inhibitors of RNA binding by human eIF4H; eIF4H fluorescence polarization binding assay; actives 0.94% (n = 290,000); inhibition, % at 35 µM; Q15056;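 further: calls also rest on retests at 20 µM and on dose response follow-up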
PERK inh = inhibitors of human PERK kinase; Q9NZJ5; actives 0.17% (n = 220,000); CHO PERK-DD fusion, SEAP luminescence translation reporter; inhibition, % at 5.6 µM;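 active means inhibition above the mean inhibition of all tested compounds plus 3 SD, set separately per screening campaign, cut at about 2.9% in these data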;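 further: PERK kinase domain activated by AP20187 dimerizer at 100 nM; 0% = DMSO with dimerizer and 100% = rapamycin at 8.4 µM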
eIF4E 4G PPI = eIF4E/eIF4G interaction inhibition in translation initiation | TR-FRET eIF4E-eIF4GI(517-606) binding, 2 h | P63073+Q04637 | actives 0.37% (n = 220,000) | inhibition, % at 21.7 µM;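 active means inhibition above about 30%, limit read from the data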;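 further: 0% = full FRET control wells and 100% = background wells lacking eIF4GI fragment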
PABP polyA inh = blocks human PABP binding to poly(A) RNA; P11940; fluorescence polarization; inhibition, % at 35 µM; AID 2014; actives 1% (n = 290,000);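 further: calls also rest on retests at 20 µM and on dose response follow-up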
M18AAP inhibitor = PfM18AAP enzyme inhibition; recombinant PfM18AAP, H-Glu-NHMec fluorogenic cleavage; inhibition, % at 7.35 µM; actives 1.2% (n = 290,000); AID 1822;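 active means inhibition above the campaign mean inhibition over all tested compounds plus 3 SD, cut at about 28% in these data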;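 further: 0% = plate median of test compound wells and 100% = 2 mM ZnCl2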
Starred values were filed as active, the others as inactive; ? = inconclusive; / = no result shown; [ ] = remark or other dose. Shown are actives, neighbours in structure and some others; about 2.4% of the full set was active somewhere. Unless noted, how the calls were made is not given here.

SMILES | MLLE-PAM2 inh | eIF4H inh | PERK inh | eIF4E 4G PPI | PABP polyA inh | M18AAP inhibitor
CC1=C(C#N)S(=O)(=O)C(C#N)C(c2ccccc2)C1 (stereo unspecified) | -6 | 17 | 0 | 95* | -8 | -4
CN(C)c1ccc(C2NC(=O)c3ccccc3N2)cc1 (stereo unspecified) | -1 | 2 | / | / | 2 | 15
COc1ccc(C(=O)Nc2ccnn2C2CCN(C(=O)c3cccnc3)CC2)cc1 | 6 | -9 | / | / | -6 | 3
CCN(CC)S(=O)(=O)c1ccc2c(c1)nc(SCn1nnc3ccccc3c1=O)n2CC | 43* | -9 | -1 | -2 | -6 | 2
Cc1ccc(S(=O)(=O)N2CCCCC2C(=O)Nc2ccc(N(C)C)cc2)cc1 (stereo unspecified) | 14 | / | / | / | / | /
Cn1cc([N+](=O)[O-])c(C(=O)NCc2cc3cc(Cl)ccc3[nH]2)n1 | 11 | 2 | 0 | -4 | -2 | 8
O=c1[nH]cc(O)c(=O)[nH]1 | 8 | -2 | -1 | -2 | -5 | -1
C=C(C)C(=O)Oc1ccc(N=Nc2ccc(C)cc2)ccc1=O | 7 | / | / | / | / | /
CC(C)c1nc(SCC(=O)Nc2ccc(N3CCOCC3)cc2)c2ccccc2n1 | 45* | -1 | -2 | 6 | -1 | -2
CCn1c(C)[n+](CC)c2ccc(C(=O)N(C)c3ccccc3)cc21 | -113 | -4 | -1 | 19 | 62* | -14
COc1ccc(/C=C2\SC(=O)N(CC(=O)Nc3ccc(O)cc3)C2=O)cc1OC | -12 | -4 | / | / | 3 | 0
Cc1cc(C(=O)N2CC=C(c3ccccc3)CC2)c2ccccc2n1 | -1 | / | / | / | / | /
Cc1ccccc1CSc1nc2[nH]ncc2c(=O)[nH]1 | -7 | 4 | 1 | -2 | 1 | 31*
CSc1ccccc1NC(=O)c1ccc(N2CCCC2=O)cc1 | 1 | / | / | / | / | /
NC(=O)COc1ccc(/C=N/NS(=O)(=O)c2ccccc2)cc1 | -37 | 96 | 0 | -4 | 0.2* | 7
COc1ccccc1-n1c(=S)[nH]c2c(sc(=S)n2-c2ccccc2)c1=O | 27 | 2 | 1 | -1 | 2 | 2
COc1ccc(-c2c(C)nc(N)nc2-c2ccc(OC)cc2O)cc1 | 31 | 66* | / | / | 55* | 1
CNC(=S)NNc1nc(-c2ccccc2)c2cc(Cl)ccc2n1 | -93 | / | / | / | / | /
CCOC(=O)CN1C(=O)/C(=C2\SC(=S)N(NC(=O)c3cccnc3)C2=O)c2ccccc21 | 43* | 6 | / | / | 21 | 21
N#CCCN(C(=S)NC(=O)c1ccco1)c1ccccc1F | 47* | 1 | 0 | -1 | -1 | 3
Cc1cc(=O)[nH]c(SCC(=O)c2ccccc2)c1C#N | -66 | 81* | 1 | -4 | 69* | 21
Cc1ccc(NC(=O)CCn2c(=S)oc3ccccc32)cc1 | -2 | -7 | 0 | 2 | 1 | 8
O=C(CSc1ncn[nH]1)NCc1ccccc1Cl | 11 | -4 | / | / | 6 | 29*
Cc1ccc(NCC(=O)Nc2cccc(S(=O)(=O)N(C)C)c2)cc1S(=O)(=O)N1CCCCCC1 | 2 | / | / | / | / | /
COC(=O)C(NC(C)=O)(Nc1ccc(C)cn1)C(F)(F)F (stereo unspecified) | -1 | -6 | 3.4* | 0 | -2 | 6
SMILES | MLLE-PAM2 inh | eIF4H inh | PERK inh | eIF4E 4G PPI | PABP polyA inh | M18AAP inhibitor
FC(F)(F)c1nc2nc(Cl)c(Cl)nc2[nH]1 | -6 | / | / | / | / | /
O=C(N/N=C/c1c[nH]c2ccccc12)C1COc2ccccc2O1 (stereo unspecified) | 1 | -10 | 0 | 48* | -10 | -1
COc1ccc(OCCCC(=O)OCC(=O)Nc2ncc(Cl)cc2Cl)cc1 | 45* | / | / | / | / | /
COc1cc2c(-c3ccc(O)cc3)nc3c(c(C)nn3-c3ccccc3)c2cc1OC | 8 | 14 | -1 | 39* | 22 | 4
O=c1oc2c(O)c(O)cc3c(=O)oc4c(O)c(O)cc1c4c23 | 8 | 102 | 2 | 56*[fluorescence artefact?] | -4 | 29*
COc1cccc(C#Cc2cnc3c(c2)C(=O)N([C@@H](C)CO)C[C@H](C)[C@H](CN(C)C(=O)C2CCC2)O3)c1 | -5 | / | / | / | / | /
O=C(O)c1ccc(N/N=C/C=C/c2ccccc2[N+](=O)[O-])cc1 | -12 | -4 | 2 | 3 | -13 | 41*
COc1ccccc1CCNC(=O)C(=O)Nc1cc2c3c(c1)CC(=O)N3CCC2 | -7 | / | / | / | / | /
O=C(Nc1ccc2oc(-c3ccc(Cl)c(Cl)c3)nc2c1)c1ncn[nH]1 | 0 | ? | 1 | -34 | 8.3* | -3
